Assay outcomes (PubChem BioAssay)
Rows were chosen to be rich in hits. Some 9.8% of all compounds tested hit in one or more screens of this group.
HttQ103 aggreg: inhibitors of mutant huntingtin aggregate formation in PC12 cells; 220,000 tested, 1.1% active; PC12 HttQ103-GFP aggregates, Acumen cytometry, 40 h; Potency, µM (titrated, usually from 46.1 µM), hits mostly inhibitors; AID 1688; active = well fitted curve in the direction sought with a large enough effect; inconclusive = small, poorly fitted or top-dose-only effect, or another doubt; inactive = no such curve, though single readings can be large; an effect the other way counts as inactive or inconclusive; note: nearly all actives have a fitted effect of over 60% in size
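Using laser scanning cytometry, GFP-positive aggregates were counted after lysis of PC12 cells induced with 100 nM tebufenozide to express HTT exon 1 Q103–GFP. Compounds were tested in titration.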
HTT ATP protect: cytoprotection in Huntington HTT-Q103 PC12 cell model; PC12 HTT-Q103 induced, cytoprotection, ATP luminescence, 40 h; Potency, µM (doses to about 56.4 µM), usual class: activators; 230,000 tested, 0.14% active; AID 1471; active = well fitted curve in the direction sought with a large enough effect; inconclusive = small, poorly fitted or top-dose-only effect, or another doubt; inactive = no such curve, though single readings can be large; an effect the other way counts as inactive or inconclusive; note: nearly all actives have a fitted effect of over 45% in size
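ATP quantification (ATPlite) reports survival of PC12 cells in which tebufenozide, 100 nM final, switches on Htt exon 1 with 103 glutamines linked to GFP; compounds are titrated.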
HPGD inh: HPGD (human) dehydrogenase inhibition. AID 894. purified HPGD, NADH fluorescence kinetic, PGE2 substrate. Potency, µM, hits mostly inhibitors. 150,000 tested, 4.3% active. P15428
Target sequence (P15428 whole entry, looked up): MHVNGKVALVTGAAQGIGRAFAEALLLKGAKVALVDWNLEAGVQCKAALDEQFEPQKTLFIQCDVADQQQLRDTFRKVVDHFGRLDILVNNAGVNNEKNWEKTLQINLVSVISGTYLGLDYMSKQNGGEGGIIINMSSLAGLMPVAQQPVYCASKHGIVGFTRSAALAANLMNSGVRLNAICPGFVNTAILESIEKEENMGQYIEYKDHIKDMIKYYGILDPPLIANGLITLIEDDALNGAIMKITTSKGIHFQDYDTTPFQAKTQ
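NADH formation kinetics: reaction with 30 uM PGE2 and 1 mM NAD+ (final), 20 nM enzyme, Tris-HCl pH 8 with Tween 20, after 15 min compound preincubation at room temperature. Fluorescence change, last versus first of five reads.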
ALDH1A1 inh: ALDH1A1 (human) enzyme inhibition. P00352. Potency, µM (doses to about 75.3 µM), actives largely listed as inhibitors. AID 1030. Purified ALDH1A1, NADH fluorescence, propionaldehyde substrate. 220,000 tested, 7.3% active
Target sequence (P00352 whole entry, looked up): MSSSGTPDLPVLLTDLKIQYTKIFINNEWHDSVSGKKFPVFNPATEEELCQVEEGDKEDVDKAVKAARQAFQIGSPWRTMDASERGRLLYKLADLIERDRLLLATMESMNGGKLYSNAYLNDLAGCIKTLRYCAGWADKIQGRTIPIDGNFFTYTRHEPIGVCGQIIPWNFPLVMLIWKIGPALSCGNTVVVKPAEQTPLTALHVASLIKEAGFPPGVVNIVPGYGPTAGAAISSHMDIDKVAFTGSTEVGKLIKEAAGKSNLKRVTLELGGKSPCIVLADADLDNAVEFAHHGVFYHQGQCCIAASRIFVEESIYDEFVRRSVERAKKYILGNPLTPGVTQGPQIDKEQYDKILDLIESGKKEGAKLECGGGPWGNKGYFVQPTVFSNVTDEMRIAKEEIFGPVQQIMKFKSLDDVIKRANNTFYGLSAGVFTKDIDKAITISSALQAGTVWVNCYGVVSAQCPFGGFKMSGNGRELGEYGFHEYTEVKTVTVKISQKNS
JMJD2E inh: blocks human JMJD2E demethylase activity. B2RXH2. JMJD2E catalytic domain, FDH-coupled NADH fluorescence (FDH is formaldehyde dehydrogenase). Potency, µM (titrated, usually from 57.1 µM), hits mostly inhibitors. 230,000 tested, 1.6% active. AID 2147; note: nearly all actives have a fitted effect of over 50% in size
CBFb-RUNX1 inh: inhibitors of human CBF-beta and RUNX1 interaction. Q01196+Q13951. AlphaScreen CBFb-His/RUNX1-biotin binding, biochemical. Potency, µM (series often up to 59.8 µM), usual class: inhibitors. 230,000 tested, under 10 active. AID 1477; active = well fitted curve in the direction sought with a large enough effect; inconclusive = small, poorly fitted or top-dose-only effect, or another doubt; inactive = no such curve, though single readings can be large; an effect the other way counts as inactive or inconclusive
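AlphaScreen proximity signal reports loss of binding between His-tagged CBF-beta and biotin-labelled RUNX1, each at 30 nM. Proteins are pre-associated for 20 minutes, compounds added for 15 minutes, then beads for 90 minutes, all at ambient temperature.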
Numbers stand for hits; i = inactive; ? = inconclusive; nt = no result given; [ ] = remark or other dose. Unless noted, calls come from the whole dose curve; as a rule, active = well fitted inhibition curve with a large enough effect (not every such curve was filed as active); inconclusive = small, poorly fitted or top-dose-only effect, or another doubt; inactive = no such curve, though single readings can be large or run the other way.

SMILES | HttQ103 aggreg | HTT ATP protect | HPGD inh | ALDH1A1 inh | JMJD2E inh | CBFb-RUNX1 inh
CC(C)N1CCC(NC(=O)NC2CCCCC2)CC1 | i | i | nt | i | i | i
CN(C)c1ccc(NC(=O)c2cccc(C(=O)Nc3ccc(N(C)C)cc3)n2)cc1 | i | i[10 µM] | i | 8.9µM | i | ?
CCn1ccnc1CN1CCc2c([nH]c3ccccc23)C1C1CCCCC1 (stereo not given) | i[9.22 µM] | i[10 µM] | nt | i | 28.2µM | i
CC(=O)c1cccc(NC(=O)c2ccc(NS(=O)(=O)c3c(C)noc3C)cc2)c1 | i | i | i | ? | i | i
COc1cc(OC)cc(-c2nnc(SCc3cccc(C(=O)O)c3)o2)c1 | i | i | 11µM | i | i | i
O=C(CN1C(=O)C2C3CC(C(Br)C3Br)C2C1=O)Nc1ccc(C(=O)O)cc1 (stereo not given) | i[9.22 µM] | i[10 µM] | nt | nt | i | i
CCNC1=C(Cl)C(=O)c2ccccc2C1=O | 12.6µM | i | i | ? | i | nt
CCNC(=S)Nc1cc(OCC)c(NC(=O)c2ccco2)cc1OCC | i | i[1.9 µM] | i | ? | i | i
CN(C)c1ccnc(Oc2ccc(Cl)cc2)c1C#N | ? | i | 32µM | 25µM | i | i
COc1ccccc1C(=O)Oc1ccc2c(c1)O/C(=C\c1ccncc1)C2=O | i | i[1.9 µM] | i | ? | ? | i
COc1ccccc1NC(=O)COc1ccc(/C=N/NS(=O)(=O)c2ccc(C)cc2)cc1 | i | i | 15.8µM | ? | i | i
COC(=O)c1ccc(NC(=O)CSc2nnc(-c3ccccc3)n2C)cc1 | i | i[10 µM] | i | i | i | i
Cc1cc(NC(=O)CCCS(=O)(=O)c2nc(-c3cccs3)cc(C(F)(F)F)n2)no1 | 10µM | i | ? | ? | ? | i
O=C(Nc1cccc2cccnc12)c1cccnc1 | ? | i | i | i | i | i
O=[N+]([O-])c1ccc2nc(-c3ccccc3)[nH]c2c1 | i | i[10 µM] | i | i | i | i
CCC(NC(=O)NNC(=O)c1ccncc1)(C(F)(F)F)C(F)(F)F | i[9.22 µM] | i[10 µM] | nt | nt | i | i
O=C(c1ccco1)[C@@H]1[C@@H]2C(=O)N(c3ccccc3)C(=O)[C@@H]2C2c3ccccc3C=CN21 (stereo not given in full) | ? | i[0.074 µM] | ? | 2.2µM | ? | i
O=c1c2c3c(sc2n(CCN2CCCCC2)c(=O)n1Cc1ccco1)CCCCC3 | i | i | i | 5.62µM | i | i
COc1ccccc1N1C(=S)NC2CS(=O)(=O)CC21 (stereo not given) | i[9.22 µM] | i[10 µM] | nt | i | i | i
O=C(COc1ccccc1)Nc1nnc(-c2ccccc2)o1 | i | i | i | i | i | ?
O=C(/C=C/c1c(F)cccc1Cl)NCc1ccco1 | i | i[10 µM] | 10µM | ? | i | i
CCCn1c(C)nc2c(N(CCN(C)C)Cc3ccccc3)nc(C)nc21 | nt | i | i | i | i | i
COc1ccc(OC)c(NC(=S)NCC(c2cccnc2)N2CCOCC2)c1 (stereo not given) | i | i | nt | ? | i | i
Clc1ccc(-c2csc(NNC3=NCCCCC3)n2)cc1 | i | i | ? | ? | i | i
Cc1cc(NC(=S)NC(=O)/C=C/c2ccc(S(=O)(=O)N3CCOCC3)cc2)ccc1Br | ? | i[10 µM] | nt | i | i | i
SMILES | HttQ103 aggreg | HTT ATP protect | HPGD inh | ALDH1A1 inh | JMJD2E inh | CBFb-RUNX1 inh
O=C1C[C@H]2C(=O)[C@@H]1[C@@H](C(=O)O)[C@H]2C(=O)O | nt | i[10 µM] | i | i[13.5 µM] | nt | nt
O=C(Cn1nnc(-c2ccc(CN3CCOCC3)cc2)n1)N(c1ccccc1)c1ccccc1 | ? | i[10 µM] | nt | 11.2µM | i | i
Cc1onc(-c2ccccc2)c1C(=O)Nc1sc2c(c1C#N)CCC(C)C2 (stereo not given) | ? | i | i | ? | ? | i
CCC1(C)N=c2c(c(=O)n(C)c(=O)n2C)=NO1 (stereo not given) | i | i | i | ? | i | i
CC1CCC(C(=O)O)NC1c1cccc(N2CCCC2=O)c1 (stereo not given) | nt | i[10 µM] | nt | i[13.5 µM] | nt | i[13.1 µM]
Cc1ccc(/C(N)=N/OC(=O)c2cccc(Cn3cc(C(F)(F)F)ccc3=O)c2)cc1 | i[9.22 µM] | i[10 µM] | nt | i | i | i
COc1cccc(NC(=O)CN2C(=O)C3(OCCCO3)c3ccccc32)c1 | i | i[0.074 µM] | i | ? | i | i
CCC(CC)NC(=O)Cc1ccccc1OC | i | i | i | i | i | i
COc1ccc(NC2=C(Cl)C(=O)N(CCc3ccccc3)C2=O)cc1 | i | i[10 µM] | i | i | i | i
COc1ccccc1NC(=O)COC(=O)c1ccc([N+](=O)[O-])s1 | i | i | nt | 10µM | i | i
CSC1=C(C#N)C(c2sccc2C)CC(=O)N1 (stereo not given) | nt | nt | nt | 10µM | i | i
CC1(C)CC23C(=O)CCC(O)C2(C)CCC13 (stereo not given) | nt | nt | i | ? | i | nt
O=[N+]([O-])c1cccc(NC(=S)NCc2ccncc2)c1 | i | nt | nt | 9.5µM | i | i
CC(C)(C)c1cnnn1-c1ccc(C(=O)CCl)cc1 | i | i[10 µM] | 14µM | 0.71µM | i | i
CCC(c1nnnn1Cc1ccco1)N(Cc1cc2cc(C)cc(C)c2[nH]c1=O)CC1CCCO1 (stereo not given) | i | i | i | 12.6µM | ? | i
O=[N+]([O-])c1ccc(N/N=C/c2ccc(O)c(O)c2O)c(S(=O)(=O)N2CCOCC2)c1 | i | i | nt | 3.55µM | 7.94µM | ?
CCOc1ccc(OCc2ccc(C(=O)N3CCCC3)o2)cc1 | i | i[10 µM] | ? | 28µM | i | i
C=CC[n+]1c(-c2ccc(OC)c(OC)c2)csc1NNC(=O)Nc1ccccc1 | 13µM | i | i | ? | i | i
O=C(CCc1ccc(S(=O)(=O)NC2CCCCC2)cc1)NCc1ccccn1 | i[9.22 µM] | i[10 µM] | nt | i | i | i
Cc1cc(C)cc(NS(=O)(=O)c2cnc(Cl)c(Cl)c2)c1 | i | i | i | 3.5µM | i | i
CN(C)c1ccc(/C=C/c2ccc3ccccc3n2)cc1 | i[9.22 µM] | i[10 µM] | nt | nt | 22.4µM | ?
COC(=O)CCC(=O)OC1(C)C(=O)C2=CN(CCCCO)C(c3ccc(OC)cc3)=CC2=C(Br)C1=O (stereo not given) | nt | i[10 µM] | i | i[13.5 µM] | i[11.4 µM] | i[13.1 µM]
O=C1CSc2ccc(C(=O)NCCC3=CCCCC3)cc2N1 | i | i | i | i | i | i
CC1=C(/C=C/C(C)=C\C=C\C(C)=C\C(=O)O)C(C)(C)CCC1 | nt | i | i | i | i | i
CCOC(=O)C(=Cc1ccc(-n2ccnc2)cc1)C(=O)OCC | i | i | nt | ? | 11µM | i
SMILES | HttQ103 aggreg | HTT ATP protect | HPGD inh | ALDH1A1 inh | JMJD2E inh | CBFb-RUNX1 inh
Cc1ccccc1NC(=O)c1c(C)nc(SCC(=O)OCc2ccccc2)c(C#N)c1-c1ccc(F)cc1 | i | i[10 µM] | i | ? | ? | i
CCN(CC)c1ccc(/C=C(/C#N)C(=O)NC(C)C)o1 | i[9.22 µM] | i[10 µM] | nt | 10µM | ? | i
COc1cc(CN(C)CC(=O)c2[nH]c(C)c(C(C)=O)c2C)ccc1OC(F)F | i | i[10 µM] | i | 3.5µM | i | i
O=C(N/N=C/c1cccnc1)c1cccc(S(=O)(=O)Nc2cccc(Cl)c2)c1 | i | i | nt | i | i | i
O=C(Cn1c(=O)c(=O)n(Cc2ccccc2)c2ccc(Cl)cc21)NCC1CCCO1 (stereo not given) | i | i[10 µM] | nt | ? | ? | i
Cc1cc(C)n(CCC(=O)N/N=C/c2ccccc2O)n1 | i | i[10 µM] | ? | i | i | i
